# Compound activity from PubChem BioAssay.
# Only some compounds are listed: those with a hit (about 6.2% of all), similar ones and a draw of the others.
# HCMV inh = human cytomegalovirus inhibition; activity change, negative = inhibition, % at 57.5 µM; HFF cells, HCMV-luciferase reporter, 72 h; stronger effect = lower value; hit rate 4.5% among 410,000; in the data active = activity change below about -60%; inconclusive = no clear call, values can overlap the other calls; inactive = above about -39%
#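 Two-dose cell screen: HFF monolayers treated with compounds and infected with luciferase-expressing HCMV at 1 PFU/cell, 72 h at 37C, then lysed for luciferase measurement.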
# FMDV antiviral = antivirals against foot and mouth disease virus; Potency, µM (series often up to 57.9 µM), for inactives: at the highest dose activity change, negative = inhibition, usual class: inhibitors; hit rate 1.2% among 410,000; AID 1159524; FMDV antiviral cell-based qHTS; calls by dose curve; tested in HEK293T cells; note: read-out not given here; potency is the fitted concentration of half-maximal effect; nearly all actives have a fitted effect of over 45% in size
# MARV entry inh = blocks Marburg virus binding to or entry into cells | Marburg virus pseudotyped entry inhibition, cell reporter | Potency, µM (series often up to 37.8 µM), inactives show at the top dose activity change, negative = inhibition, actives largely listed as inhibitors | hit rate 1.8% among 300,000 | AID 540276; calls by dose curve; tested in HEK293 cells; note: potency is the fitted concentration of half-maximal effect
# LASV entry inh = Lassa virus entry inhibition. Lassa virus pseudotype entry inhibition, cell reporter. Potency, µM (series often up to 37.9 µM), without a hit: at the top dose activity change, negative = inhibition, usual class: inhibitors. AID 540256. hit rate 1.2% among 300,000; calls by dose curve; tested in HEK293 cells; note: potency is the fitted concentration of half-maximal effect; nearly all actives have a fitted effect of over 50% in size
# * marks the source's active call; other numbers are inactive results; ? = inconclusive; · = not tested or not shown; [ ] = remark or other dose. % is set by controls: 0 for no effect and ±100 for the full control effect.
SMILES,HCMV inh,FMDV antiviral,MARV entry inh,LASV entry inh
Cn1cc(Br)c(C(=O)Nc2sc3c(c2C#N)CCC3)n1,-3.6,45.9%,7.4%,10.6%
COC(=O)[C@@]1(Cc2ccc(OC)cc2)[C@H]2c3cc(C(=O)N(C)C)[nH]c3C[C@H]2CN1C(=O)c1ccccc1,0.0,0.0%,12.6%,-13.8%
COc1ccccc1CNC(=O)N1CCN(S(=O)(=O)c2ccc(Cl)cc2)CC1,-14.9,-9.9%,0.0%,-7.5%
CCCNC(=O)c1cc(-c2ccccc2)c(N2CCCCC2)s1,-0.2,-15.5%,·,·
COc1cc2c(cc1OC)C(c1ccc(-c3ccccc3Cl)o1)=NCC2,-19.0,-11.2%,20.6µM*,?
COc1ccc(CC(=O)Nc2cccc(-c3ccc4nnc(C)n4n3)c2)cc1OC,92.1,20µM*,?,?
CC(Oc1ccc2c(=O)c(-c3ccc(Cl)cc3)c(C(F)(F)F)oc2c1)C(=O)O (stereo not given),0.0,-10.9%,·,·
CC(OC(=O)c1cc(Br)ccc1O)C(=O)Nc1ccc(S(=O)(=O)N2CCCC2)cc1 (stereo not given),-3.4,20µM*,?,?
O=C(Nc1ccc(N2CCN(C(=O)c3ccccc3)CC2)cc1)c1ccc2c(c1)OCO2,-21.5,-8.5%,-25.2%,-22.9%
COc1cc(OC)c(C2=Nc3ccc(Br)cc3C(c3ccccc3)N2CC(=O)NN)cc1OC (stereo not given),-67.6*,-11.3%,·,·
Nc1ncnc2c1ncn2[C@@H]1O[C@H](CNC(=O)OC[C@@H](N)Cc2ccccc2)[C@@H](O)[C@H]1O,-4.7,-3.8%,·,·
COc1cccc(C(C)(O)c2nc(-c3cc(F)cc(F)c3)cs2)c1 (stereo not given),-15.9,?,·,·
Cc1ccc2nc3c(cc(C(=O)NC4CCCC4)c(=N)n3C(C)C)c(=O)n2c1,-9.5,-23.3%,2.0%[46.1 µM],7.2%[46.1 µM]
Cc1cccc(N2CCN(Cc3cc(=O)oc4cc(C)ccc34)CC2C)c1 (stereo not given),-65.6*,-23.5%,10.2%[46.1 µM],10.4%[46.1 µM]
C=CCn1c(-c2ccc(S(=O)(=O)N3CCOCC3)cc2)csc1=Nc1ccccc1,-22.1,?,-29.3%,?
CCN(CCn1cccn1)C(=O)CC1C(=O)NCCN1Cc1ccc(F)c(F)c1 (stereo not given),-14.5,10.0%,0.1%,16.5%
O=C(OCC1OC(n2cnc3c(N(C(=O)c4ccccc4)C(=O)c4ccccc4)ncnc32)C(O)C1F)c1ccccc1 (stereo not given),5.3,10.2%,-8.5%,13µM*
CN1C(C)(C)CC(=NOC(=O)c2ccccc2)CC1(C)C,36.1,-2.9%,-14.4%,-1.4%
Cc1cc(C(=O)COC(=O)C2=COCCO2)c(C)n1-c1ccccc1,?,?,5.62µM*,2.24µM*
O=C(Nc1nc2ccc([N+](=O)[O-])cc2s1)C1CCCO1 (stereo not given),6.7,20.3%,-22.7%[46.1 µM],2.3%
O=C(/C=C/c1cn(-c2ccccc2)nc1-c1cccnc1)c1ccco1,-98.7*,14.1µM*,?,10µM*
COc1ccc(OC)c(-c2csc(NC(=O)C3c4ccccc4Oc4ccccc43)n2)c1,-65.8*,-23.6%,-7.2%,?
COc1ccc(/C=C2\Cc3ccccc3C2=O)cc1OC,?,43.4%,·,·
O=C(COc1ccccc1[N+](=O)[O-])Nc1ccc(NC(=O)c2cc3ccccc3o2)cc1,?,-18.2%,?,?
O=C(O)c1cccc(N/N=C/c2ccc(-c3ccccc3)cc2)c1,109.3,14.1µM*,?,8.91µM*
SMILES,HCMV inh,FMDV antiviral,MARV entry inh,LASV entry inh
CN(C)c1ncc(CN2CCC(C(=O)Nc3ccc(-n4cccn4)cc3)CC2)s1,-5.8,-7.4%,18.9%,10.7%
Cc1c(NS(=O)(=O)c2ccccc2)ccc([N+](=O)[O-])c1Cl,-64.7*,7.0%,?,?
CCc1ccc(C(=O)c2cn(CC(=O)Nc3ccc4c(c3)OCO4)c3ccc(CC)cc3c2=O)cc1,-88.2*,0.0%,7.7%[46.1 µM],3.5%[46.1 µM]
Cc1cccc(-n2ncc3c(N4CCCC(C)C4)ncnc32)c1 (stereo not given),-35.5,25.1µM*,·,-22.5%[46.1 µM]
COc1ccc2c(Cn3cnc4cc([N+](=O)[O-])ccc4c3=O)cc(=O)oc2c1,·,?,4.47µM*,?
Cc1ccc(Nc2c([N+](=O)[O-])ccc3nonc23)c(C)c1,?,-18.3%,4.2%[46.1 µM],4.9%[46.1 µM]
COc1ccc2c(c1)C(CC(C)=O)N(c1ccc(-c3cccs3)cc1)C(c1ccsc1)=C2 (stereo not given),-90.3*,-10.4%,·,·
COc1cc2c(cc1OC)C(COc1ccc3c(C)cc(=O)oc3c1)N(C(=O)c1ccccc1C)CC2 (stereo not given),9.7,-27.7%,?,-15.6%[46.1 µM]
Cc1ccc(SCC(=O)NCC2COc3ccccc3O2)cc1 (stereo not given),-64.7*,4.3%,-17.1%,8.7%
CC1=C(C(=O)OCc2ccccc2)C(c2cccc([N+](=O)[O-])c2)NC(=O)N1 (stereo not given),-9.5,-29.4%,·,·
CCN(CC)CCOC(c1ccccc1)c1ccc(C)cc1 (stereo not given),-19.7,-24.1%,8.91µM*,?
O=C(CN1C(=O)c2ccc([N+](=O)[O-])cc2C1=O)NC1CCCCCC1,-21.2,-19.2%,14.7%,0.7%
CCCN1CCN(CCCNC(=O)c2cc3c(=O)[nH]c4ccc(C)cc4c3s2)CC1,-101.0*,-19.0%,?,-19.0%
COc1cccc(NC(=O)CCN2CCN(c3ccccc3)CC2)c1,-75.4*,-25.6%,5.8%[46.1 µM],?
Cc1cccc2sc(N(CCCN(C)C)C(=O)COc3ccccc3)nc12,0.3,-16.9%,·,17.1%[46.1 µM]
COc1cc(C(=O)OCC(=O)c2c[nH]c3ccccc23)ccc1OCC(=O)N1CCOCC1,-63.9*,-20.6%,-13.6%,?
CCCc1cc(C(=O)Nc2cccnc2Cl)no1,-1.3,64.5%,?,11.4%
O=C(/C=C/c1ccc([N+](=O)[O-])cc1)c1ccccc(=O)c1O,-95.4*,12.6µM*,?,?
CCCCN(CC)CCNC(=O)c1ccc2c(Cl)c3c(nc2c1)CCC3,-34.5,-11.9%,?,?
CCN(Cc1ccccc1)S(=O)(=O)c1cc(C(=O)NC2CCCCCC2)ccc1OC,-32.1,8.2%,?,?
Cc1ncc(N=Nc2ccccc2Cl)c(-c2ccccc2)n1,-24.2,?,-1.9%[46.1 µM],0.6%
Cc1ccc2[nH]c(=O)c(CN(CC3CCCO3)C(=S)Nc3ccccc3)cc2c1 (stereo not given),-77.8*,?,?,?
CN(C(=O)CSc1nc2ccc(NC(=O)c3ccccc3F)cc2s1)c1ccccc1,12.8,39.8µM*,?,?
COC(=O)c1sc2cc([N+](=O)[O-])cc(SCC(C)C)c2c1N,-63.5*,-27.6%,16.7%,-19.2%
COc1cc(/C=C(\C#N)c2nc3ccccc3[nH]2)ccc1OCc1cccc(C(F)(F)F)c1,-87.0*,-26.7%,?,?
SMILES,HCMV inh,FMDV antiviral,MARV entry inh,LASV entry inh
O=c1c2c3c(sc2nc2n1CCC2)CCCCC3,12.0,10.2%,?,-4.3%
CC(NCC(=O)Nc1ccccc1C(=O)NC1CC1)c1cccc(Cl)c1 (stereo not given),18.3,-9.9%,?,-5.4%[46.1 µM]
Cc1ccc(-c2csc3nc4cc(C(N)=O)ccc4c(=O)n23)cc1,-12.5,1.1%,·,·
COc1ccc(-n2c(SCC(=O)NCc3ccc(C)cc3)nc3n[nH]c(C)c3c2=N)cc1,33.3,-20.3%,·,-29.2%[46.1 µM]
Cc1ccc(S(=O)(=O)N2C[C@]3(O)C[C@@H]4C(=O)N(c5ccccc5)C(=O)[C@@H]4C[C@]3(OC(=O)NCc3ccco3)C2)cc1,8.3,?,·,·
Cc1cc(=O)n(CC(=O)N2CCN(c3ccccc3F)CC2)c2c1c(C)nn2C,-60.4*,?,·,-24.3%[46.1 µM]
COc1ccc(F)cc1CSc1nnnn1-c1ccc(O)cc1,-61.7*,26.1%,?,?
Cc1ccc(C)c(S(=O)(=O)N2CCN(CC(=O)NC(=O)NCc3ccco3)CC2)c1,-5.1,-14.2%,26.6%[46.1 µM],-25.3%
COc1cc(N2C(=O)C=CC2=O)ccc1N1C(=O)C=CC1=O,-75.9*,31.6µM*,?,?
CC(C)c1ccc(C(=O)NCCCN2CCN(CCCNC(=O)c3ccc(C(C)C)cc3)CC2)cc1,-80.2*,?,?,11.2µM*
O=c1[nH]c(CSc2ccccn2)nc2c1oc1ccccc12,-22.6,-29.2%,?,5.62µM*
CCOC(=O)N1CCN(Cc2nc3cc(NC(=O)CC)ccc3n2C(C)C)CC1,-9.5,?,-30.0%[46.1 µM],-23.6%[46.1 µM]
